Most compounds without a hit are left out; they make up all but 4.7% or so of the library.
D1 potentiator: potentiators of human D1 dopamine receptor | potentiation, % at 10 µM | P21728 | AID 504651 | HEK293 TREx D1 cells, calcium flux, dopamine EC20 potentiation | hit rate 0.036% among 360,000; in the data active = potentiation above about 30%
Target sequence (P21728 whole entry, looked up): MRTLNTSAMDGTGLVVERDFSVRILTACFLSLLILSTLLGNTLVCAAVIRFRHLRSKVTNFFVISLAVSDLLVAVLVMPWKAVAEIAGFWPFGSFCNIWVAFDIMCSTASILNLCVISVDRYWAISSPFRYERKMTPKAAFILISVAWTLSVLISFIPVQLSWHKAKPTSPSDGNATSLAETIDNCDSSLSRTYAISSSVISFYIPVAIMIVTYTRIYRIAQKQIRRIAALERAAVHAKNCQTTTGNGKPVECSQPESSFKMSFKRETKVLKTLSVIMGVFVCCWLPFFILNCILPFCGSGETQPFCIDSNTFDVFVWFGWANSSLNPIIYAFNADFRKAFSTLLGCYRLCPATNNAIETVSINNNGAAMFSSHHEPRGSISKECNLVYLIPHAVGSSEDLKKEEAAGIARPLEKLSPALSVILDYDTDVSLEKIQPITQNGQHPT
D1 ag: agonists of human D1 dopamine receptor | activation, % at 2 µM | hit rate 1% among 360,000 | AID 504660 | HEK293 T-REx D1 cells, calcium flux, agonist mode | P21728
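Tetracycline-induced HEK293 TREx D1 cells, force-coupled to calcium signalling, were dye-loaded with a no-wash calcium kit. Compound was pin-added after a 10 s baseline. Fluorescence was read kinetically at 1 cycle/s for 180 s, with calcium rises flagged as agonism.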
D1 antagonist: antagonists of human D1 dopamine receptor | P21728 | HEK293 TREx D1 cells, calcium flux, dopamine EC80; stronger effect = lower value | activity change, negative = inhibition, % at 10 µM | hit rate 3.2% among 360,000; in the data active = activity change below about -30%
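Calcium flux readout: force-coupled, inducible Hek293 Trex D1 line, cells induced overnight at 30 C with tetracycline, dye-loaded 30–90 min at RT. Antagonism scored against EC80 dopamine challenge given 180 s after compound.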
TRHR enhancer: allosterically enhances the human TRH receptor; AID 493056; hit rate 0.66% among 360,000; enhancement, % at 2 µM; TRHR cells, fluo-8 calcium fluorescence, EC20 TRH enhancement; in the data active = enhancement above about 30%
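TRHR-expressing cells loaded with fluo-8 calcium dye were read kinetically (ex 480/em 530) during compound addition, then stimulated with an EC20 of TRH (10 nM final). Enhancement of the Gq-mediated intracellular calcium response was scored.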
TRHR agonist: TRH receptor (human) agonism; P34981; TRHR cells, calcium flux fluo-8, FDSS agonist mode; activation, % at 2 µM; hit rate 0.18% among 360,000; AID 493084
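TRHR-expressing cells loaded with fluo-8 calcium dye; 23 nL library compound pin-transferred, kinetic FDSS fluorescence (Ex 480/Em 530) recorded about 180 s for agonist-induced calcium release, before a 10 nM TRH EC20 addition for potentiator mode.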
Of the large screens only hits and unclear results are named; the others gave an inactive call; ! = repeats disagree. Rule as the data show it, unless noted: active = activation above about 30%; inactive = the rest.

Cc1ccc2c(c1)N(Cc1ccncc1)C(=O)C(C)O2 (configuration not stated)	D1 antagonist -34
CCCNC(=O)c1onc(CSc2ccccc2)c1C(=O)NCCC	none
Cc1cccc(N2CCN(S(=O)(=O)c3c(C)[nH]c(C)c3C(=O)N3CCCCC3)CC2)c1C	TRHR enhancer 30
CC1CCN(CC(=O)N2c3ccccc3CC2C)CC1 (configuration not stated)	none
COc1ccccc1/C=C/c1nc(C#N)c(N2CCCCCC2)o1	none
CC(C)OC(=O)/C(C#N)=C/c1cn(C)c2ccccc12	D1 antagonist -39
O=C(CC1(O)C(=O)N(CCc2ccccc2)c2ccc(Br)cc21)c1ccc(F)cc1 (configuration not stated)	none
CCOC(=O)c1ccccc1OC(=O)CS(=O)c1ccccc1[N+](=O)[O-] (configuration not stated)	D1 antagonist -32
Cn1nc(C(=O)NCc2ccccc2)c2ccccc2c1=O	none
O=C(Nc1cccc2ccccc12)N(CCO)C1CCS(=O)(=O)C1 (configuration not stated)	D1 antagonist -71
CN(Cc1ccccc1)C(=O)C(=O)Nc1ccc2nc3n(c(=O)c2c1)CCCCC3	none
COc1ccc(CNC(=O)CN(CCC(C)C)S(=O)(=O)c2ccc3c(c2)OCCO3)cc1	D1 antagonist -32.3
O=C(NCC1CCN(Cc2ccccc2Cl)CC1)c1cc2ccc3cccnc3c2[nH]1	none
Cc1ccccc1OCCSCc1nc2ccccc2[nH]1	D1 antagonist -30
O=C(NCc1ccc2c(c1)OCO2)c1ccc(CS(=O)(=O)Cc2cccc(Cl)c2)o1	none
Cc1cccc(NC(=O)Cn2nnc(C(=O)Nc3ccccc3Br)c2N)c1C	none
CC(C)Oc1ccc(S(=O)(=O)N2CCOCC2)cc1NC(=O)C1COc2ccccc2O1 (configuration not stated)	D1 antagonist -44.2
CC(C)c1ccc(NC(=O)C2CCCN2S(=O)(=O)c2ccccc2F)cc1 (configuration not stated)	D1 antagonist -33.8
CCOc1ccc(-c2nc(CSCC(=O)NCc3ccco3)c(C)o2)cc1	D1 antagonist -37.3
COc1ccc(NC(=O)COc2ccc(-c3nn(C)c(=O)c4ccccc34)cc2)cc1	D1 antagonist -39.8!
Cc1ccc(Sc2c(C(=O)NCc3ccccc3C)[nH]c3ccccc23)cc1	none
Oc1ccc(CNc2ccc(C(F)(F)F)cc2Cl)c2cccnc12	none
COc1ccc(-n2nc3c(N4CCC(C(=O)NCc5cccc(F)c5)CC4)nnc(C)c3c2C)cc1	none
O=C1CCCc2ccccc2N1Cc1cccc(F)c1	TRHR enhancer 34
CCOC(=O)c1ccc(N2C(=O)c3n[nH]c(-c4cccs4)c3C2c2cccc(O)c2)cc1 (configuration not stated)	none
Cc1ccccc1CSc1nnc(-c2cnccn2)n1C	none
COc1ccc(CNC(=O)C2CCCN(S(=O)(=O)N(C)c3ccc(F)cc3)C2)cc1OC (configuration not stated)	none
Cc1ccc(-c2nnn(CC(=O)N(CCCO)C(C(=O)NC3CCCC3)c3ccc(F)cc3)n2)o1 (configuration not stated)	none
CCOC(=O)c1ccc(NC(=S)N2CCCC(C(=O)N3CCCC3)C2)cc1 (configuration not stated)	D1 antagonist -89.0
Cc1nn(-c2ccccc2)c(C)c1-c1ccccc1O	none
COc1cccc(C(=O)Nc2ccccc2C(=O)OCc2cc(=O)n3nc(C)sc3n2)c1	none
O=[N+]([O-])c1cc(-n2cnnn2)ccc1N1CCC(Cc2ccccc2)CC1	D1 antagonist -35
COc1ccc(-c2ccc(NS(=O)(=O)c3cc(C)c(C)cc3C)cc2)nn1	none
COc1ccc(S(N)(=O)=O)cc1C(=O)NCCCN1CCN(c2cccc(Cl)c2)CC1	D1 antagonist -50.6
O=C(NC1CCCCC1)c1sc(=S)n2c1[nH]c(=O)c1ccccc12	none
CCC(=O)c1ccc(OCc2ccc(C#N)cc2)cc1	D1 antagonist -36.8
Cc1ccc(CN2CCC(CNC(=O)c3ccc(NC(=O)C4=CSCCO4)cc3)CC2)cc1	D1 antagonist -30
CCCN1C(=O)C(O)(CC(=O)c2ccc(OC)c(OC)c2)c2ccccc21 (configuration not stated)	none
COc1ccccc1/C=C/CN1CCCC(CO)(Cc2cccc(Cl)c2)C1 (configuration not stated)	none
COc1ccc(CNC(=O)CCCc2nnc3n(C(C)C)c(=O)c4sccc4n23)cc1	none
Cc1ccc(C)c(S(=O)(=O)N2CCN(C(=O)CSc3ccccc3F)CC2)c1	D1 ag 31
CCCOc1ccccc1OCC(=O)Nc1cc(Cl)ccc1-n1cncn1	D1 antagonist -71
O=C(NCC(c1ccco1)N1CCc2ccccc21)C(=O)Nc1ccccc1F (configuration not stated)	none
O=S1(=O)CCN(C(CO)c2ccccc2)CC1 (configuration not stated)	none
COc1ccc(CN2C(=O)N(c3ccc(F)cc3)C(=O)C2CC(=O)Nc2ccccc2)cc1 (configuration not stated)	none
Cc1ccc(-c2nc(N3CCN(S(=O)(=O)c4ccc(F)cc4)CC3)c3ccc(Cl)cc3n2)cc1	D1 antagonist -41
CC(=O)N1CCSc2ccc(S(=O)(=O)NCc3ccc(F)cc3)cc21	D1 antagonist -30.5
COc1cc(CN2CCNC(=O)C2CC(=O)NCCCC2CCCC2)cc(OC)c1 (configuration not stated)	none
CC(NC(=O)c1ccc2c(c1)N(Cc1ccc(Cl)cc1)C(=O)c1ccccc1S2=O)c1ccccc1 (configuration not stated)	D1 antagonist -34.7
O=C(NC1CC1)c1c[nH]c2ccc(S(=O)(=O)Nc3cccc(C(F)(F)F)c3)cc2c1=O	TRHR enhancer 40
COc1ccc(Br)c(C(=O)N(C)CC(=O)Nc2ccc(N3CCOCC3)cc2)c1	D1 antagonist -50.7
COc1ccc(NC(=O)C2CCN(C(=O)N3CCOc4ccccc43)CC2)cc1	none
CCCCCn1c(-c2cccc(C)c2)nc2ccccc21	none
Cc1cccc(C)c1NC(=O)CN(C)C(=O)[C@H](C)NC(=O)c1ccco1	D1 antagonist -80.4
Cc1c(C(=O)N2CCCC2)sc(NC(=O)c2ccc(Cl)cc2)c1C#N	D1 antagonist -64
Cc1ccc(/C=C2\Sc3ccccc3C2=O)s1	none
O=C(CCCn1c(=O)c2sccc2n(Cc2c(F)cccc2Cl)c1=O)NCc1ccccc1	none
Cn1c(N)c(C(=O)COC(=O)CCC2CCCC2)c(=O)n(C)c1=O	none
COC(=O)COc1ccc(S(=O)(=O)Nc2ccc3c(c2)OCCO3)cc1Cl	D1 antagonist -33
O=C(c1ccco1)N1CCN(S(=O)(=O)c2ccc3c(c2)CCN3C(=O)C2CC2)CC1	D1 antagonist -46.6
O=C(NCCCn1ccnc1)c1ccc(NS(=O)(=O)c2ccc(Cl)c(Cl)c2)cc1	D1 ag 34.2
O=C(CC1Oc2ccccc2NC1=O)NC1CCCC1 (configuration not stated)	D1 antagonist -40
CCc1nnc(NC(=O)Cc2ccc(S(=O)(=O)N3CCCCC3)cc2)s1	D1 antagonist -32 (no result: D1 potentiator)
O=C(c1cc(-c2cccs2)on1)N1CCN(c2ccccc2)CC1	D1 antagonist -38.4

Bioassay records (PubChem)
